Consider 11 compounds from ChEMBL document CHEMBL1961873, “Compounds: GSK PKIS; Assays: Nanosyn kinase panel” (2012).

The target in test [1] is T1, Tyrosine-protein kinase receptor TYRO3 (Homo sapiens) (UniProt Q06418).
T1 sequence (whole entry): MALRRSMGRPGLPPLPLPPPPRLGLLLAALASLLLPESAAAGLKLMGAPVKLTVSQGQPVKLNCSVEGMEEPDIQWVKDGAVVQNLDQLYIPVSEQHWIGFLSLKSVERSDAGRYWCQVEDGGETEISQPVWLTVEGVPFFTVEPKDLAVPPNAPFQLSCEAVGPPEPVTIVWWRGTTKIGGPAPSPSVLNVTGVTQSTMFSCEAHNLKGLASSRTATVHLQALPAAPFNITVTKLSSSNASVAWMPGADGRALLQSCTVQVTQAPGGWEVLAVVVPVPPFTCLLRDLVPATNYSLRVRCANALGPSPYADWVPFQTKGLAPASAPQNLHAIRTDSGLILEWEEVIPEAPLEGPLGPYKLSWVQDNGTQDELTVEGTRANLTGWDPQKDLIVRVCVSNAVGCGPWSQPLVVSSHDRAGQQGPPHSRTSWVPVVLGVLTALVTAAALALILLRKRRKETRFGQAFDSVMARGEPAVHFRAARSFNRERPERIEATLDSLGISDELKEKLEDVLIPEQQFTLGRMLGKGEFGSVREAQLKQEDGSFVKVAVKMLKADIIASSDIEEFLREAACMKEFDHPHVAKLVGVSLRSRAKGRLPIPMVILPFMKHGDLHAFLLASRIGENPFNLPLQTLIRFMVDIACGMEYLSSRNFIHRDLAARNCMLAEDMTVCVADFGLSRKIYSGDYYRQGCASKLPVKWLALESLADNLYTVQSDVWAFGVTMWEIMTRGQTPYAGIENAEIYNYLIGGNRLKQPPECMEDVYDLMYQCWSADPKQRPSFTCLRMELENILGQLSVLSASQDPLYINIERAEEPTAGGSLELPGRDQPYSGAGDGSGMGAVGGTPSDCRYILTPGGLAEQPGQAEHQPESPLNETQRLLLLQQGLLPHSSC
The settings on record: at 1 µM.

The target of test [2] is Tyrosine-protein kinase Yes (Homo sapiens) (UniProt P07947). The settings on record: at 0.1 µM.
Chain of Tyrosine-protein kinase Yes (Homo sapiens) (P07947 2-543 limits assumed): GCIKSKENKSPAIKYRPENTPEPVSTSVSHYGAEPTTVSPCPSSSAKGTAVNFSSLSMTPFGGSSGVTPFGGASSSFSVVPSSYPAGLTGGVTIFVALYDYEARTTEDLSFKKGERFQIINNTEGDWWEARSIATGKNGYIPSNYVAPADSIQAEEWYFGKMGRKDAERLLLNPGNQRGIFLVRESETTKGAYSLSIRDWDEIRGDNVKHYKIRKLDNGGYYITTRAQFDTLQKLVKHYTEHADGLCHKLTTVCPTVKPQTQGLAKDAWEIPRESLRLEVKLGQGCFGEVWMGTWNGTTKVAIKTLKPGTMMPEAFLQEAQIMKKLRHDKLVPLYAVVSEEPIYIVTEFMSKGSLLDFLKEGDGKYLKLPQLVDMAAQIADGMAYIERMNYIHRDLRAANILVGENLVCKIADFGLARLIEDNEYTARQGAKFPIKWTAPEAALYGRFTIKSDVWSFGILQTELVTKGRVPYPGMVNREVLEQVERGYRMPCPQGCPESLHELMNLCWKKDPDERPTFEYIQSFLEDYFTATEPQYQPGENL
Test [3] has the same target. The settings on record: at 1 µM.
The target of test [4] is Serine/threonine-protein kinase B-raf (Homo sapiens) (UniProt P15056). The settings on record: at 0.1 µM.
Chain of Serine/threonine-protein kinase B-raf (Homo sapiens) (P15056 whole entry): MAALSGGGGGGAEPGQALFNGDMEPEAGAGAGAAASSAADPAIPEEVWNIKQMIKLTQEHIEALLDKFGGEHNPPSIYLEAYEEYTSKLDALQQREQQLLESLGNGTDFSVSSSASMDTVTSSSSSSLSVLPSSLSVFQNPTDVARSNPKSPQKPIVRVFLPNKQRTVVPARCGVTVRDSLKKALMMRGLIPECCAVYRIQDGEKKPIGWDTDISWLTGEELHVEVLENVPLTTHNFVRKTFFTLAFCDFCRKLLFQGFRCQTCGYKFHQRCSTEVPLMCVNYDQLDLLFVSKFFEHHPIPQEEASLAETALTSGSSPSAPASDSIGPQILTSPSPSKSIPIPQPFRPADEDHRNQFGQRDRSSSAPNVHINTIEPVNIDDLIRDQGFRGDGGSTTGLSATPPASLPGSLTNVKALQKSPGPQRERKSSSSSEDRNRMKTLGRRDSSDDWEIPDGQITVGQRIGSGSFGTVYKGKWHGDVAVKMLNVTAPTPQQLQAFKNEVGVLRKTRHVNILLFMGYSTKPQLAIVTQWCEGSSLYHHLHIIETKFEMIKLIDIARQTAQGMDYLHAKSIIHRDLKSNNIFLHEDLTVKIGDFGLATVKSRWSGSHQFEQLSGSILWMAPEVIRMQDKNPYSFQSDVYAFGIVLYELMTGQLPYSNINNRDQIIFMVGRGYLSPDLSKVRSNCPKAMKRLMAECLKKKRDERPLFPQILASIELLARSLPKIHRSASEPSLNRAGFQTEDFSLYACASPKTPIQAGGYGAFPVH
Test [5] has the same target. The settings on record: at 1 µM.
Test [6] concerns Serine/threonine-protein kinase B-raf (Homo sapiens), P15056 [V600E]. The conditions noted are these: at 0.1 µM.
Chain of Serine/threonine-protein kinase B-raf (Homo sapiens), P15056 [V600E] (P15056 whole entry V600E): as the sequence (P15056 whole entry) above, with V600E counted along it
The test system is the same in test [7]. The conditions noted are these: at 1 µM.
Test [8] has as its target RAF proto-oncogene serine/threonine-protein kinase (Homo sapiens) (UniProt P04049). The conditions noted are these: at 0.1 µM.
Test [9] shares this target. The conditions noted are these: at 1 µM.
Test [10] concerns the target T2, Interleukin-1 receptor-associated kinase 4 (Homo sapiens) (UniProt Q9NWZ3).
T2 sequence (whole entry): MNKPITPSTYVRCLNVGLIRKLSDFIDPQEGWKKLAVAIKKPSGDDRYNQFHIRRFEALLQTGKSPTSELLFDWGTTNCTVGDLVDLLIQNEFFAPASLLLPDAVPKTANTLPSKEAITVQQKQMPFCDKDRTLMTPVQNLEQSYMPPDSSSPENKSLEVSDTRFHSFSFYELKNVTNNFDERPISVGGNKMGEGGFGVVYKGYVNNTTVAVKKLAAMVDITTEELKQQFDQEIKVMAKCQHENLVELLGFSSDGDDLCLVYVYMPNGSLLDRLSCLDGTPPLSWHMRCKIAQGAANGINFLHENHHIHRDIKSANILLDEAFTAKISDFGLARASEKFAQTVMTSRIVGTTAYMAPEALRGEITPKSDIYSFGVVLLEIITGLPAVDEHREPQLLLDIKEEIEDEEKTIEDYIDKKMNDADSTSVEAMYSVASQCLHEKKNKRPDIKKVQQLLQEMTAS
The settings on record: at 0.1 µM.

For test [11], the target named is T2, Interleukin-1 receptor-associated kinase 4 (Homo sapiens). The settings on record: at 1 µM.
Test [12] concerns the target Leucine-rich repeat serine/threonine-protein kinase 2 (Homo sapiens) (UniProt Q5S007). The conditions noted are these: at 0.1 µM.
For test [13] the target is unchanged. The conditions noted are these: at 1 µM.
Test [14] relates to Leucine-rich repeat serine/threonine-protein kinase 2 (Homo sapiens), Q5S007 [G2019S]. The conditions noted are these: at 0.1 µM.
Chain of Leucine-rich repeat serine/threonine-protein kinase 2 (Homo sapiens), Q5S007 [G2019S] (Q5S007 whole entry G2019S): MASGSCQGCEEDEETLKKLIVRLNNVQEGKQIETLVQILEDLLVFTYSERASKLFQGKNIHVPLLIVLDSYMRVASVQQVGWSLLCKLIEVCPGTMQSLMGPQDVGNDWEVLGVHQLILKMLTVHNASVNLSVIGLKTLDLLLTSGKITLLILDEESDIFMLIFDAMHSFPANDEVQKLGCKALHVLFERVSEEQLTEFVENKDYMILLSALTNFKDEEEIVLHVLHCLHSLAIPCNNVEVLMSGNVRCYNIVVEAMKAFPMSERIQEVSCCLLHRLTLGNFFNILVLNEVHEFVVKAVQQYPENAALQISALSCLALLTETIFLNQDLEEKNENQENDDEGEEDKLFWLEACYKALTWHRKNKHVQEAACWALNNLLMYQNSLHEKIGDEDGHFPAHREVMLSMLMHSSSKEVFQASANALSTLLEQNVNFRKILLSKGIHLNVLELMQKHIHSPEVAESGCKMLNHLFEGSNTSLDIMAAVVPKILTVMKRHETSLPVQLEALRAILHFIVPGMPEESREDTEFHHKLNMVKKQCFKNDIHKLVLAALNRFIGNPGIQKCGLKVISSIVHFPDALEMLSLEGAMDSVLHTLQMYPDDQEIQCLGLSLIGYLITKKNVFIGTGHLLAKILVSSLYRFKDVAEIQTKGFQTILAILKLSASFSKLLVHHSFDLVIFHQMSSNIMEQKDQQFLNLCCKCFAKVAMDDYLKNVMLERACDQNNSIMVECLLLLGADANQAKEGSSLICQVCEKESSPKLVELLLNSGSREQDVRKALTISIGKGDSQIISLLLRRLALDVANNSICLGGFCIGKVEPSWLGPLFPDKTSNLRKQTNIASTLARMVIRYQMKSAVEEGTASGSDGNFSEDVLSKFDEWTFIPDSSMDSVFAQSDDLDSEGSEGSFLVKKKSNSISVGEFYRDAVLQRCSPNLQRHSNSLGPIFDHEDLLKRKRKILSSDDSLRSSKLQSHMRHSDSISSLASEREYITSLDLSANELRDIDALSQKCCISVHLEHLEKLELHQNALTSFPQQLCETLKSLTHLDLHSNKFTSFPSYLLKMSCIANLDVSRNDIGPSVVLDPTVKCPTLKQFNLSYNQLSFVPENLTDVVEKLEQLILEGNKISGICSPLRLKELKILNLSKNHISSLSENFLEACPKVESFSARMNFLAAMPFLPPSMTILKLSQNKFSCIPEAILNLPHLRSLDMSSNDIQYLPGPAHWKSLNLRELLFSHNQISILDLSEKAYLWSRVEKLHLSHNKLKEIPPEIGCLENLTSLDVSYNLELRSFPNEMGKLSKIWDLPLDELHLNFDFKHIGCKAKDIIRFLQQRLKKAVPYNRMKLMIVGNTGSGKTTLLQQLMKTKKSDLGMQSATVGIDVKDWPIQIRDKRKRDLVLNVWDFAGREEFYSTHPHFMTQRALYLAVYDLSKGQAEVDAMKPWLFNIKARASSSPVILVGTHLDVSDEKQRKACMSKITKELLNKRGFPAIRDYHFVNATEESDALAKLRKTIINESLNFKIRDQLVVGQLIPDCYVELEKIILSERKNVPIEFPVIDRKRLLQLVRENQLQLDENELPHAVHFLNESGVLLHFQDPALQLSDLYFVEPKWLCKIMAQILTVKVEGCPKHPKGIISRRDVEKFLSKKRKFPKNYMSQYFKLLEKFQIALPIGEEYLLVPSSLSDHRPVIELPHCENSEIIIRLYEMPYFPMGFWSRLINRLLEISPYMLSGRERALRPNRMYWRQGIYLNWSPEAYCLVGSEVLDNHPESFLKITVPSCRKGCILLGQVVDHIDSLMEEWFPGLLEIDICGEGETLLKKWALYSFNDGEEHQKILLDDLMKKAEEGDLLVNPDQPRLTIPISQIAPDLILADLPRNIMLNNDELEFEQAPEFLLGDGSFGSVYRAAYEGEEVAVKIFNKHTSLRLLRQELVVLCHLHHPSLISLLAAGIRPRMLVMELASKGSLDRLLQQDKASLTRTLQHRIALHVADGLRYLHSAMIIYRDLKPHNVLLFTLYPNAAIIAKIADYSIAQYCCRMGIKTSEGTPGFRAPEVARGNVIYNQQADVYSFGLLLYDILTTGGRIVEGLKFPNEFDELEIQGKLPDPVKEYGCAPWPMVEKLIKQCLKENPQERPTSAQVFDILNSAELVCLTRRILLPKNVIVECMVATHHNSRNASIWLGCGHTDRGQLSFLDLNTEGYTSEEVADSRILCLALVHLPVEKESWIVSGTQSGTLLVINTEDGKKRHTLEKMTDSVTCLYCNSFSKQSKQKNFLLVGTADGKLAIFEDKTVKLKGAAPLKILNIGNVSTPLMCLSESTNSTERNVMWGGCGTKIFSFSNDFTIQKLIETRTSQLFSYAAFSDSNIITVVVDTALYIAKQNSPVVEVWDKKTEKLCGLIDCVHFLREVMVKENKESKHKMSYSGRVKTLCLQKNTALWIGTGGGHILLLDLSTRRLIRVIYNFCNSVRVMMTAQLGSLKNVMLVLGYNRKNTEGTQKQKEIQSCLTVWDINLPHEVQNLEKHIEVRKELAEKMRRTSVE
For test [15] the test system is unchanged. The settings on record: at 1 µM.
The target of test [16] is T3, Tyrosine-protein kinase ZAP-70 (Homo sapiens) (UniProt P43403).
T3 sequence (whole entry): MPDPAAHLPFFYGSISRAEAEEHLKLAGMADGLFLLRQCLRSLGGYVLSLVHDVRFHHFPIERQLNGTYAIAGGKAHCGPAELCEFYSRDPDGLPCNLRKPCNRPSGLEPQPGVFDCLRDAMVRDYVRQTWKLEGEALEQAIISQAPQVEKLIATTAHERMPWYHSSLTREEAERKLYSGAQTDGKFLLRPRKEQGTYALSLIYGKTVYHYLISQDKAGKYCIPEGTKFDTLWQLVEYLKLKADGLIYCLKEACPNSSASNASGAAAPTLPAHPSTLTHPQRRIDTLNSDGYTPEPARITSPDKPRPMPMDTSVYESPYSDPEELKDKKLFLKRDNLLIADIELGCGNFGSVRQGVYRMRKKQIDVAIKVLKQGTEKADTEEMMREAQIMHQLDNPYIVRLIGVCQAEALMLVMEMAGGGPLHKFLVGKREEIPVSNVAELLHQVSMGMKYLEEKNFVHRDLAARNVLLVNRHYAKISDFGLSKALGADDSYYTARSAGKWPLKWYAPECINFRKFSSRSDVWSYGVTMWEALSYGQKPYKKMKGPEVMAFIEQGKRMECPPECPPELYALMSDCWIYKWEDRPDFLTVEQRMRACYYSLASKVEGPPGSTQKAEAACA
The settings on record: at 1 µM.

The target in test [17] is T3, Tyrosine-protein kinase ZAP-70 (Homo sapiens). The settings on record: at 0.1 µM.

Chain of RAF proto-oncogene serine/threonine-protein kinase (Homo sapiens) (P04049 whole entry): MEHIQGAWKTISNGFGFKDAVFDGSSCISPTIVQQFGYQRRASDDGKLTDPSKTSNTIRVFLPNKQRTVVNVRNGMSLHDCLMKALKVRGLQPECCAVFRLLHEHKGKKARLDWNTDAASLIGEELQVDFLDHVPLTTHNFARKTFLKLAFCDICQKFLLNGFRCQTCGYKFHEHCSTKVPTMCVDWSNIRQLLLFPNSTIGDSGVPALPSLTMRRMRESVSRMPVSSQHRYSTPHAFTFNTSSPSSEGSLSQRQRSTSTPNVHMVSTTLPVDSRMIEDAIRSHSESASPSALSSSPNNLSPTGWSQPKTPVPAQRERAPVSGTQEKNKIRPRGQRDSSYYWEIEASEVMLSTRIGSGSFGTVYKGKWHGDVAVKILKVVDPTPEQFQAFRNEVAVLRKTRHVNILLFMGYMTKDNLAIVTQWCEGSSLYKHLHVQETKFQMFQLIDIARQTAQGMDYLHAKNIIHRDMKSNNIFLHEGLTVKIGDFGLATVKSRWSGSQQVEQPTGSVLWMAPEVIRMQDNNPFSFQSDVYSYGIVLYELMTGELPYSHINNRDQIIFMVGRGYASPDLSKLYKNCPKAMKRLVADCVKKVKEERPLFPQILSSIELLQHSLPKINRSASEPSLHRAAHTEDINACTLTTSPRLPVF
Chain of Leucine-rich repeat serine/threonine-protein kinase 2 (Homo sapiens) (Q5S007 whole entry): as the sequence (Q5S007 whole entry G2019S) above, with S2019G counted along it

For `NS(=O)(=O)c1ccc(Nc2cc(-c3ccc(O)c(F)c3)n[nH]2)cc1`, the inhibition in test [1] was 52.3%; in test [2], -3.77%; in [3] it was 11.7%; in [4] it was -4.38%; in [5], -2.42%; in test [6] it was -4.83%. Also, the inhibition is -3.52% in test [7]; -4.11% in test [8]; 0.94% in test [9]; 3.6% in [10]; -1.08% in test [11]; 1.51% in test [12]. In addition, the inhibition in test [13] was found to be 13.2%; in [14], 4.54%; in test [15] it was 29.7%.

Regarding `Clc1ccc(CNc2nccc(-c3cnn4ncccc34)n2)cc1`, the inhibition was 2.27% in test [1]; -0.37% in test [2]; -1.15% in test [3]; -0.35% in [16]; 0.05% in test [4]; 3.64% in test [5]. Moreover, the inhibition in [6] is 0.12%; in [7], 2.83%; in test [8], 1.36%; in [9], -1.19%; in test [10], -1.73%; in test [11], 2.1%. The inhibition was found to be 1.21% in test [12], 14% in test [13], 1.24% in [14] and 13% in test [15].

As for `CS(=O)(=O)CCNCc1ccc(-c2ccc3ncnc(Nc4ccc(OCc5ccccc5)c(Br)c4)c3c2)o1`, the inhibition in test [1] was 2.72%; in [2], 4.45%; in test [3], 20.7%; in test [17] it was -2.48%; in test [16] it was -1.83%; in [4] it was 4.73%. The inhibition in test [5] turned out to be 4.32%; in test [6] it was 3.23%; in test [7], 2.38%; in [8], 3.26%; in test [9] it was 3.63%; in test [10], 0.92%. Further, the inhibition in test [11] was 1.52%; in [12] it was -4.59%; in test [13] it was -6.11%; in test [14] it was -1.19%; in [15] it was -0.13%.

Take `COc1cc(Nc2ncc(-c3ccccc3)o2)cc(OC)c1OC`: the inhibition was 1.3% in test [1]; 11.5% in test [2]; 46.6% in [3]; -2.95% in test [17]; 0.62% in [16]; -1.68% in [4]. Further, the inhibition in test [5] is -1.94%; in [6], -1.66%; in [7] it was -1.09%; in test [8], -3.29%; in [9], -4.59%; in test [10] it was -0.52%. Besides, the inhibition in [11] was 0.55%; in test [12], 0.73%; in test [13] it was 8.78%; in [14], 4.17%; in [15], 21.3%.

For the compound `Cc1nnc(-c2ccc(C)c(-c3ccc(C(=O)NCc4ccc(Cl)cc4)cc3)c2)o1`, the inhibition in test [1] is 3.57%; in test [2] it was 2.58%; in test [3] it was 5.29%; in test [16], -3.27%; in [4], 5.55%; in test [5], 4.07%. Moreover, the inhibition in test [6] is 6.27%; in test [7] it was 3.85%; in test [8], 8.41%; in test [9], -0.47%; in test [10] it was 4.09%; in test [11], 2.12%. Moreover, the inhibition in test [12] is -4.32%; in test [13] it was -3.04%; in [14], -2.08%; in [15], -4%.

For `O=C(Nc1n[nH]c2nc(-c3ccc(O)cc3)c(Br)cc12)C1CC1`, the inhibition was determined as 41.4% in [1]; 5.61% in [2]; 27.4% in test [3]; 5.14% in test [17]; 4.28% in test [16]; 9.27% in [4]. Further, the inhibition in test [5] was 12.6%; in [6], 10.1%; in test [7] it was 13%; in [8], -1.54%; in [9] it was 3.99%; in test [10], 3.81%. The inhibition in test [11] was 3.24%; in test [12] it was 5.19%; in test [13] it was 14.1%; in test [14], 6.34%; in [15], 22.4%.

Take `O=C1NC(=O)C(c2cccc(Cl)c2)=C1Nc1ccc(Cl)c(C(=O)O)c1`: the inhibition in test [1] was determined as 2.5%; in test [2], 4.03%; in [3], 6%; in test [17], 4.89%; in test [16] it was 2.76%; in test [4] it was 5.48%. Moreover, the inhibition in test [5] turned out to be 2.76%; in test [6], 6.61%; in test [7], 4.77%; in test [8] it was 2.73%; in [9] it was 17.7%; in test [10], 3.69%. The inhibition in test [11] turned out to be 1.5%; in [12], 2.15%; in test [13] it was 4.76%; in [14], 3.36%; in [15], 7.81%.

As for `NCc1ccc(-n2c(-c3nonc3N)nc3cnccc32)cc1`, the inhibition amounted to 3.1% in test [1]; 0.26% in test [2]; 3.43% in [3]; 6.32% in test [16]; 7.22% in [4]; 9.93% in test [5]. Besides, the inhibition in [6] is 8.7%; in [7], 8.53%; in [8], 8.42%; in [9] it was 3.91%; in [10] it was -0.81%; in test [11], 2.35%. The inhibition in test [12] worked out at 17.2%; in test [13], 53.5%; in test [14], 22%; in test [15] it was 54.1%.

With `Cc1ccc(C(=O)NC2CCC2)cc1-c1ccc(C(=O)NCC2CC2)cc1`, the inhibition came out at 1.69% in test [1]; 1.57% in test [2]; 0.45% in test [3]; 3.05% in test [17]; 3.75% in test [16]; 3.33% in test [4]. Besides, the inhibition in [5] is 2.03%; in test [6], 3.91%; in test [7] it was 3.62%; in [8], -1.45%; in [9], -1.36%; in [10] it was 3.77%. The inhibition in test [11] worked out at 1.51%; in test [12], 2.63%; in [13], 2.18%; in test [14], 2.78%; in test [15], 5.64%.

With `Cc1ccc(NC(=O)c2ccoc2)cc1-c1ccc(C(=O)NCC2CC2)cc1`, the inhibition in [1] was 3.21%; in test [2] it was 3.34%; in [3], 1.5%; in [17] it was -0.49%; in test [16], 1.63%; in test [4], 3.14%. For the same compound, the inhibition in test [5] is 2.28%; in test [6], 2.97%; in test [7] it was 1.81%; in test [8], 0.61%; in [9], -0.41%; in test [10] it was 1.67%. The inhibition in test [11] came out at 2%; in test [12] it was 1.24%; in test [13] it was 4.06%; in test [14] it was 2.32%; in test [15] it was 2.75%.

On to `NS(=O)(=O)c1ccc(N/N=C2\C(=O)Nc3ccc(-c4cnco4)cc32)cc1`, for which the inhibition in [1] was found to be 12.4%; in test [2], 2.12%; in test [3] it was 12.1%; in test [16], 2.47%; in test [4] it was 3.07%; in test [5], 5.71%. In addition, the inhibition is 1.57% in [6]; 4.4% in test [7]; 0.67% in [8]; -0.01% in test [9]; 0.31% in test [10]; 1.08% in test [11]. The inhibition in [12] came to 9.37%; in [13], 52.5%; in test [14] it was 32.2%; in test [15], 55.8%.

As a reminder, the inhibition is the relative decrease from the control value, in per cent.
